Some test systems named below: NCI-H226 lung; NCI-H322M lung; HOP-62 NSCLC; NCI-H460 lung; HOP-92 NSCLC; NCI-H522 lung; A549/ATCC NSCLC; 786-0 renal; COLO 205 colon; DU-145 prostate; K-562 leukemia; MALME-3M melanoma; MDA-MB-231 breast; RXF 393 renal; SF-268 CNS; SF-295 CNS; SF-539 CNS; UACC-257 melanoma; M14 melanoma.
Holding throughout (experiment): NCI-60 one-dose screen, 48 h (100 = growth as untreated, 0 = no growth, -100 = all killed)
Holding throughout (conditions): 10 µM unless noted

The values that follow come from PubChem BioAssay (NCI).

SMILES strings stand for the structures. This is part of a sample that, as a whole, favours compounds with a hit. Of some 83,000 tested, about 20% had one in any assay.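 Cell lines were cultured in 96-well plates, exposed to a single compound concentration, and assessed for percent growth 48 hours later.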 Values without a mark were called inactive. Active and inactive are the calls of the source. How the source made its calls: active means growth percent below 10; inactive means the rest.

On to `Cc1ccc(Nc2nccc(N(C)c3ccc4c(C)n(C)nc4c3)n2)cc1S(N)(=O)=O`, for which the growth in the test with NCI-H226 lung is 27.5%; with NCI-H322M lung, 7.5% (active); with HOP-62 NSCLC, 12.4%; in the test with NCI-H460 lung, 21.5%; with HOP-92 NSCLC, -56.2% (active); in the test with NCI-H522 lung it was 10.7%. Moreover, the growth was 5.92% (active) in the test with A549/ATCC NSCLC; 35.7% in the test on 786-0 renal; -10.3% (active) in the test on COLO 205 colon; 39.4% in the test on DU-145 prostate; 7.01% (active) with K-562 leukemia; 2.35% (active) in the test with MALME-3M melanoma. Besides, the growth with MDA-MB-231 breast was -2.02% (active); in the test on RXF 393 renal, -37.5% (active); with SF-268 CNS, 45.4%; with SF-295 CNS, 31.1%; with SF-539 CNS, -45.2% (active); with UACC-257 melanoma it was -6.96% (active). Moreover, the growth in the test on M14 melanoma is -3.62% (active).

Take `NN1C(=O)CSC1=S`: the growth in the test with NCI-H226 lung is 100%; with NCI-H322M lung it was 98.9%; in the test on HOP-62 NSCLC, 81.7%; with NCI-H460 lung, 105%; in the test on HOP-92 NSCLC it was 102%; in the test on NCI-H522 lung it was 73.3%. The growth with A549/ATCC NSCLC is 65.5%; with 786-0 renal, 99.2%; with COLO 205 colon it was 107%; in the test on DU-145 prostate, 108%; with K-562 leukemia it was 101%; in the test on MALME-3M melanoma, 109%. For the same compound, the growth in the test with MDA-MB-231 breast is 105%; in the test on SF-268 CNS, 95.9%; with SF-295 CNS it was 105%; in the test with SF-539 CNS, 105%; in the test on M14 melanoma, 97.6%.

In the case of `O=C(NC1CCNCC1)c1[nH]ncc1NC(=O)c1c(Cl)cccc1Cl`, the growth with NCI-H226 lung is 0.903% (active); in the test on NCI-H322M lung, 5.64% (active); in the test with HOP-62 NSCLC, -18.5% (active); in the test on NCI-H460 lung, 8.4% (active); in the test on HOP-92 NSCLC, -6.06% (active); in the test with NCI-H522 lung, -23% (active). Moreover, the growth is 2.33% (active) in the test on 786-0 renal; -35.9% (active) with COLO 205 colon; 12.3% in the test with DU-145 prostate; 5.78% (active) with K-562 leukemia; -38.8% (active) in the test with MALME-3M melanoma; 1.88% (active) in the test on MDA-MB-231 breast. For the same compound, the growth in the test on RXF 393 renal was -50% (active); in the test on SF-268 CNS, 9.79% (active); with SF-295 CNS, 8.53% (active); in the test with SF-539 CNS it was -41.9% (active); in the test on UACC-257 melanoma, -6.15% (active); in the test with M14 melanoma, 9.93% (active).

As to `N#CCNC(=O)c1ccc(-c2ccnc(Nc3ccc(N4CCOCC4)cc3)n2)cc1`, the growth was -3.52% (active) with NCI-H226 lung; 39.2% in the test with NCI-H322M lung; 4.27% (active) with HOP-62 NSCLC; 6.81% (active) in the test on NCI-H460 lung; 46.9% in the test on HOP-92 NSCLC; 4.57% (active) in the test with NCI-H522 lung. The growth in the test with A549/ATCC NSCLC was 13.4%; with 786-0 renal, 4.83% (active); with COLO 205 colon, 2.5% (active); in the test with DU-145 prostate it was 18.6%; in the test with K-562 leukemia, 26.9%; with MALME-3M melanoma it was 33.2%. The growth was 19.8% in the test on MDA-MB-231 breast; -62.8% (active) with RXF 393 renal; 22.1% in the test on SF-268 CNS; 49.5% in the test on SF-295 CNS; -9.39% (active) in the test with SF-539 CNS; 31.1% in the test on UACC-257 melanoma. Moreover, the growth in the test with M14 melanoma was 44%.

In the case of `Cc1cc(C(O)CN(C)C)cc2c1ccc1cc(C(C)C)ccc12` (stereo not drawn), the growth was 33.6% in the test on NCI-H226 lung; -10.1% (active) in the test on NCI-H322M lung; 50.2% with HOP-62 NSCLC; -35.7% (active) with NCI-H460 lung; 5.86% (active) in the test on HOP-92 NSCLC; -25% (active) in the test with NCI-H522 lung. In addition, the growth is 32.9% in the test on A549/ATCC NSCLC; 14.5% in the test on 786-0 renal; -78.1% (active) in the test with COLO 205 colon; 55.7% in the test on DU-145 prostate; -20.2% (active) with K-562 leukemia; -77.3% (active) with MALME-3M melanoma. Besides, the growth in the test with MDA-MB-231 breast is -35.1% (active); in the test with RXF 393 renal it was -47.8% (active); in the test on SF-268 CNS, 62.2%; in the test with SF-295 CNS it was -66.1% (active); in the test on SF-539 CNS it was 71.5%; in the test with UACC-257 melanoma, -74.4% (active). Moreover, the growth in the test on M14 melanoma was -100% (active).

Take `CCN1CCN(c2nc(C)cc(N(CCNc3ccnc4cc(Cl)ccc34)Cc3ccc4c(c3)OCO4)n2)CC1`: the growth in the test on NCI-H226 lung is 75.3%; with NCI-H322M lung, 36.3%; in the test on HOP-62 NSCLC, -19.8% (active); in the test with NCI-H460 lung, 18.1%; in the test with HOP-92 NSCLC, -4.69% (active); with NCI-H522 lung, -0.151% (active). The growth in the test with A549/ATCC NSCLC was 20.4%; in the test on 786-0 renal, -24.5% (active); in the test on COLO 205 colon it was -75.8% (active); with DU-145 prostate, 40.2%; with K-562 leukemia, -54.9% (active); in the test with MALME-3M melanoma, -82.2% (active). In addition, the growth was -0.846% (active) with MDA-MB-231 breast; -54.6% (active) with RXF 393 renal; 30.7% in the test with SF-268 CNS; -62.9% (active) in the test on SF-295 CNS; -90.7% (active) in the test on SF-539 CNS; -80.2% (active) in the test on M14 melanoma.

As to `CCN1CCN(c2cc(C)nc(N(CCCNc3ccnc4cc(Cl)ccc34)Cc3cccs3)n2)CC1`, the growth in the test on NCI-H226 lung is 57.6%; in the test on NCI-H322M lung it was 12%; with HOP-62 NSCLC it was -25.4% (active); in the test with NCI-H460 lung, 5.44% (active); in the test with HOP-92 NSCLC, 11.6%; in the test with NCI-H522 lung, 8.27% (active). Also, the growth was 20.1% in the test with A549/ATCC NSCLC; -71.8% (active) in the test with 786-0 renal; -80.2% (active) with COLO 205 colon; 26.4% in the test on DU-145 prostate; -14.2% (active) in the test with K-562 leukemia; -85.7% (active) with MALME-3M melanoma. For the same compound, the growth in the test with MDA-MB-231 breast was -20% (active); with RXF 393 renal, -53.8% (active); in the test on SF-268 CNS it was 7.31% (active); with SF-295 CNS, -69.4% (active); in the test with SF-539 CNS, -89.8% (active); in the test on M14 melanoma, -84% (active).

Turning to `Cc1ccc(-n2nc(C(C)(C)C)cc2NC(=O)NCc2cc(F)ccc2Oc2ccc3c(cnn3CCO)c2)cc1`, the growth in the test on NCI-H226 lung was 21.1%; in the test with NCI-H322M lung it was 21.6%; in the test with HOP-62 NSCLC, 26.1%; in the test with NCI-H460 lung, 25.8%; in the test with HOP-92 NSCLC it was 19.5%; in the test on NCI-H522 lung it was 4.27% (active). Also, the growth with A549/ATCC NSCLC is 19.4%; with 786-0 renal, 29.1%; in the test with COLO 205 colon it was -13% (active); with DU-145 prostate, 42.4%; in the test with K-562 leukemia, 3.71% (active); in the test with MALME-3M melanoma it was -6.23% (active). Besides, the growth in the test on MDA-MB-231 breast is 14.1%; in the test on RXF 393 renal, -10.3% (active); in the test with SF-268 CNS, 34.8%; in the test with SF-295 CNS, 26.9%; in the test with SF-539 CNS it was 21.7%; in the test on UACC-257 melanoma, -11.2% (active). Further, the growth in the test on M14 melanoma is 9.06% (active).

`Cc1nc(-c2cn3c(n2)-c2ccc(-c4cnn(C(C)(C)C(N)=O)c4)cc2OCC3)n(C(C)C)n1`: the growth is 32.7% with NCI-H226 lung; 2.09% (active) in the test on NCI-H322M lung; 31.2% with HOP-62 NSCLC; 18.7% in the test with NCI-H460 lung; 0.115% (active) with HOP-92 NSCLC; 36.1% in the test with NCI-H522 lung. Moreover, the growth is 8.09% (active) in the test with A549/ATCC NSCLC; 7.76% (active) with 786-0 renal; 13.5% in the test on COLO 205 colon; 28.7% with DU-145 prostate; 51% in the test on K-562 leukemia; 11.1% in the test with MALME-3M melanoma. Moreover, the growth in the test with MDA-MB-231 breast was 31.8%; in the test on RXF 393 renal it was -28.1% (active); in the test on SF-268 CNS, 33.1%; with SF-295 CNS, 3.66% (active); with SF-539 CNS, -19.5% (active); in the test with UACC-257 melanoma, 20.2%. For the same compound, the growth in the test on M14 melanoma was 40.5%.

For the compound `Cn1ccnc1C(=O)/C=C/c1ccc(CC(=O)Nc2ccc(C(F)(F)F)cc2)cc1`, the growth with NCI-H226 lung was 48.5%; in the test on NCI-H322M lung, 6.96% (active); in the test with HOP-62 NSCLC, -33.7% (active); with NCI-H460 lung it was -0.126% (active); with HOP-92 NSCLC, 38.3%; with NCI-H522 lung, -3.98% (active). For the same compound, the growth in the test with A549/ATCC NSCLC was 6.44% (active); in the test with 786-0 renal, 1.74% (active); in the test with COLO 205 colon, 5.87% (active); in the test with DU-145 prostate, 7.72% (active); in the test with K-562 leukemia, 6.29% (active); in the test with MALME-3M melanoma, 77.5%. The growth is 8.95% (active) with MDA-MB-231 breast; -1.43% (active) in the test on RXF 393 renal; 16.4% in the test on SF-268 CNS; 7.9% (active) in the test on SF-295 CNS; -36.8% (active) with SF-539 CNS; 77.9% in the test with UACC-257 melanoma. The growth in the test with M14 melanoma is 21.3%.

As for `CN1CCN(Cc2ccc(NC(=O)c3[nH]ncc3Nc3ncnc4sc5c(c34)CCCC5)cc2)CC1`, the growth with NCI-H226 lung was -51.9% (active); in the test with NCI-H322M lung, -50.8% (active); in the test on HOP-62 NSCLC it was -72% (active); in the test on NCI-H460 lung, -62.2% (active); in the test with HOP-92 NSCLC, -21.1% (active); with NCI-H522 lung, -76.1% (active). In addition, the growth with A549/ATCC NSCLC was -58.2% (active); in the test on 786-0 renal, -92.2% (active); in the test with COLO 205 colon it was -93% (active); in the test on DU-145 prostate, -86.7% (active); in the test on K-562 leukemia, -60.6% (active); in the test on MALME-3M melanoma, -75.4% (active). Also, the growth in the test with MDA-MB-231 breast was -57.8% (active); with RXF 393 renal, -92.9% (active); in the test with SF-268 CNS, -44.3% (active); in the test on SF-295 CNS, -87.9% (active); in the test on SF-539 CNS, -100% (active); in the test on M14 melanoma, -95.2% (active).
